Screening results: PubChem BioAssay, National Center for Advancing Translational Sciences (NCATS)
D3 antag: D3 dopamine receptor (human) antagonism; P35462; D3R cells, DiscoveRx beta-arrestin luminescence, antagonist mode; stronger effect = lower value; max response, negative = inhibition, %; 2.5% of 360,000 active; in the data active means max response below about -50%; inconclusive means no clear call, values can overlap the other calls
Target sequence (P35462 whole entry, looked up): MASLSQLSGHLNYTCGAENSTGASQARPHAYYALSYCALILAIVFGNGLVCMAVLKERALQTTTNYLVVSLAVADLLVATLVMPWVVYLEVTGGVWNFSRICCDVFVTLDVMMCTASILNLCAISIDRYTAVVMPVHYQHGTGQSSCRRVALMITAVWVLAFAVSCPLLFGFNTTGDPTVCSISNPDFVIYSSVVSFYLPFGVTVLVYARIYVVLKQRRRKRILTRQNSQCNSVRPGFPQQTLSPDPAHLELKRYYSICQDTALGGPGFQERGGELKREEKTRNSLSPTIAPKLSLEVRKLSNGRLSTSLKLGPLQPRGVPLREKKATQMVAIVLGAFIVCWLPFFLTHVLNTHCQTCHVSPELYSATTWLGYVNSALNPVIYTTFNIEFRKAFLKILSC
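Cells expressing the human receptor were seeded at 1500 cells/well, incubated overnight at 37 degrees C in 5% CO2, then exposed to library compounds with dopamine controls for 90 minutes at 37 degrees C before luminescent detection.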
D3 ag: activates the human D3 dopamine receptor; D3R DiscoveRx beta-arrestin cells, luminescence, 90 min; max activation, %; AID 652048; 0.58% of 410,000 active; P35462; in the data active means max activation above about 30%
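Agonist mode: compounds and dopamine controls were applied to plated cells for 90 min at 37 degrees C after an overnight attachment at 1500 cells/well. Luminescent read-out followed 30 - 60 minutes at room temperature with DiscoveRx detection reagent.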
ATXN2 expr inh: reduces ATXN2 reporter expression in HEK-293 cells; HEK-293 ATXN2-luciferase reporter, luminescence, 24 h; 0.72% of 360,000 active; AID 1745845; Potency, µM (top dose mostly 57 µM), usual class: inhibitors; further: nearly all actives have a fitted effect of over 55% in size
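qHTS (up to 57 uM final) was run with 24 h compound exposure of reporter cells at 37 °C. Each well was multiplexed: SteadyGlo luminescence measured ATXN2-luciferase expression after a fluorogenic Gly-Phe-AFC viability readout (25 uM final).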
ATXN viability: cell viability loss in ATXN counter-screen. Potency, µM (series often up to 56.7 µM), usual class: cytotoxic. 0.49% of 400,000 active. S2 cells (HEK-293 line with an ATXN2-luciferase reporter) viability, CellTiter-Fluor protease fluorescence, 24 h. AID 651635; further: nearly all actives have a fitted effect of over 40% in size
a7 integrin act: activates integrin-mediated alleviation for muscular dystrophy. AID 624291. Potency, µM (highest dose often 38.3 µM), hits mostly activators. alpha7betagal myoblasts, beta-gal FDG fluorescence, 48 h. 0.064% of 350,000 active; further: nearly all actives have a fitted effect of over 60% in size
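alpha7betagal+/- myoblasts (passage 13, 250/well) treated 48 h at 37C with compounds at 1:260 dilution of DMSO stock. Lysed, then beta-galactosidase activity read as FDG fluorescence (ex 480/em 540) after 30 min, with pre-read for autofluorescence.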
IL1B secr inh: blocks inflammasome-driven IL-1 beta release | THP-1 LPS/ATP IL-1B secretion, AlphaLISA, 16 h; stronger effect = lower value | activity change, % at 57.5 µM | 4.7% of 360,000 active; in the data active means activity change below about -50%; inconclusive means mostly about -30% to -49%
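THP-1 cells pretreated 1 hr with compounds (up to 57.5 uM final), then stimulated with LPS (250 ng/mL final) plus ATP (1.25 mM final); secreted IL-1B measured by AlphaLISA after 16 hr, decreased signal indicating inhibition.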
Numbers stand for hits; – = inactive; ? = inconclusive; · = not tested or not shown; ! = repeats disagree; [ ] = remark or other dose. Shown are actives, neighbours in structure and some others; about 7% of the full set was active somewhere. Unless noted, the call rests on the fitted dose curve; in most records, active means well fitted curve in the direction sought with a large enough effect; inconclusive means small, poorly fitted or top-dose-only effect, or another doubt; inactive means no such curve, though single readings can be large; an effect the other way counts as inactive or inconclusive.

SMILES	D3 antag	D3 ag	ATXN2 expr inh	ATXN viability	a7 integrin act	IL1B secr inh
COc1ccc(-n2c(N)cc(=O)[nH]c2=O)cc1	–	–	–	–	–	–
Cc1ccc(NC(=O)CSc2nc(-c3cccs3)nc3cc(=O)[nH]n23)cc1C	·	–	·	·	·	·
Fc1cc(Cl)ccc1NC1=NCCCCC1	–	–	–	–	–	-67
COc1ccc(C2CCCN2C(=O)Nc2ccccc2)cc1OC (centres undefined)	–	–	–	–	–	–
Nn1c(Cc2ccccc2)nc2ccccc2c1=O	?	–	–	·	–	–
COc1cc2c3nnc(-c4ccc(F)cc4)c-3cn(Cc3ccc(C)cc3)c2cc1OC	–	–	17.8µM	–	–	–
O=C(COC(=O)c1cccc(S(=O)(=O)N2CCOCC2)c1)Nc1ccc(Cl)cn1	–	–	·	?	–	–
O=C(c1cccc([N+](=O)[O-])c1)N1CCN(C/C=C/c2ccccc2)CC1	–	32	–	–	–	·
Cc1cc(/C=N/NC(N)=S)c(C)n1-c1ccc(Cl)cc1	-57.6	–	–	?	–	–
Cc1ccc(NS(=O)(=O)c2c(C)[nH]c(C)c2C(=O)N2CCCC2)cc1	–	–	–	?	–	–
c1ccc(CN2CCC(Nc3nc(-c4cccnc4)nc4ccccc34)CC2)cc1	?	–	?	–	–	-91
CSCCC(NC(=O)COc1ccccc1)C(=O)N1CCN(c2ccccc2)CC1 (centres undefined)	–	–	–	–	–	–
O=C(CCCc1ccccc1)c1ccccc1	–	–	–	?	–	–
COc1cc2nc(NCCCN3CCN(C)CC3)n3nc(-c4ccccc4)nc3c2cc1OC	–	–	–	–	–	-110
CC(=O)c1c(COC(=O)c2ccccc2)nc2ccccc2[n+]1[O-]	–	–	–	–	–[7.66 µM]	–
CCS(=O)(=O)N1CCN(Cc2c[nH]c3ccccc23)CC1	–	–	–	·	–	–
CCOC(=O)Cn1c(=S)[nH]c2c(oc3ccc(Cl)cc32)c1=O	-68	–	–	–	–	–
O=C(NCCN1CCN(c2cccc(Cl)c2)CC1)c1ccc(CSc2nc3ccncc3[nH]2)cc1	–	49	?	–	–	-63
O=C(CCl)Nc1ccccc1C(=O)c1ccccc1	–	–	?	?	–	-75
O=C(/C=C/c1ccc([N+](=O)[O-])cc1)c1cccs1	–	–	–	–	–	–
N=C1CCCN1c1ccccc1O	–	–	–	–	–	–
CNC(=S)/N=C/NOCc1ccc(Cl)cc1Cl	–	–	–[11.3 µM]	?	–	-51.2
CC(=O)c1sc(NC(=O)CCS(=O)(=O)c2ccc(C)cc2)nc1C	–	–	–	–	–	-107
COc1cc(CN2CCC(C(=O)N3CCN(c4ccccc4F)CC3)CC2)cc(OC)c1O	–	–	–	–	–	–
CC1(C)C2CCC(CN=C(N)CSS(=O)(=O)O)C1C2 (centres undefined)	-99.5	–	·	?	–	-57.5
SMILES	D3 antag	D3 ag	ATXN2 expr inh	ATXN viability	a7 integrin act	IL1B secr inh
CCCC1O[C@@H]2C[C@H]3[C@@H]4CCC5=CC(=O)C=C[C@]5(C)[C@H]4[C@@H](O)C[C@]3(C)[C@]2(C(=O)CO)O1 (some centres undefined)	–	–	–	–	·	-65
CCCCN1CC(COc2ccccc2)OC1=O (centres undefined)	–	–	–	–	–	–
CCOC(=O)c1c(-c2ccc(C)cc2)csc1NC(=O)c1cccc(N2C(=O)CCC2=O)c1	–	–	–	–	–	–
O=C(CSc1nnc(CNc2ccccc2)o1)N1CCc2ccccc21	–	44	–	–	–	–
NNC(=O)c1cccc(COc2ccc(Br)cc2)c1	–	–	–	–	–	–
COc1ccc(C(C)(C)C)cc1S(=O)(=O)N1CCC(C(N)=O)CC1	-52	–	–	–	–	–
O=C(NCC1CCN(c2ccc(S(=O)(=O)N3CCOCC3)cc2)CC1)c1ccc(Cl)cc1	–	–	–	–	–	-75.0
O=C(NC(=S)N1CCN(C/C=C/c2ccccc2)CC1)c1ccco1	–	–	–	–	–	–
NC(=NCc1ccccc1)NN=Cc1ccnc2ccccc12	–	–	–	?	·	-110
COc1ccc(OCC(=O)Nc2cc(NC(=O)c3ccco3)ccc2OC)cc1	–	–	–	–	–	-55
CCCc1cnc2c(c1SCC(=O)Nc1c(C)cc(C)cc1C)c(=O)n(C)c(=O)n2C	·	–	–	–	·	·
Cc1cc(C)c2c(N)c(C(=O)c3cccc(Cl)c3)sc2n1	–	–	–	–	–	–
CC1=C(C(=O)N2CCCCCC2)CC(CC(=O)NCC2CCCCC2)C(=O)N1Cc1ccccc1 (centres undefined)	–	–	–	?	·	–
O=C(CN1CCN(c2nc(-c3ccc(Cl)cc3)cs2)CC1)NCc1ccco1	–	–	–	–	–	–
CC(=O)Nc1cccc(C(=O)NNC(=O)c2ccc(-n3cnnn3)cc2)c1	–	–	–	–	–	–
CC1=NN(C(=O)c2csc(C(C)C)c2)C(O)(C(F)(F)F)C1 (centres undefined)	–	–	–	–	–	–
Cc1ccc(CS(=O)(=O)c2ncc(Cl)c(C(=O)Nc3ccc(OC(F)F)cc3)n2)cc1	-63	–	?	?	–	-103
COc1ccc(NC(=O)N(C)C[C@H]2Oc3ccc(NC(=O)C4CCCCC4)cc3C(=O)N([C@H](C)CO)C[C@@H]2C)cc1	–	–	–	–	–	–
Cc1noc(C)c1S(=O)(=O)N(C)C[C@H]1Oc2ccc(NS(=O)(=O)c3ccc(F)cc3)cc2C(=O)N([C@H](C)CO)C[C@@H]1C	–	–	–	–	–	?
Cc1ccccc1NC(=O)Cc1nc(COC(=O)c2nc(Cl)ccc2Cl)cs1	–	–	·	–	–	–
c1ccc(CNc2nc(-c3ccccn3)nc3ccccc23)cc1	-74	–	?	–	–	-71
COc1cccc2c1O/C(=N\O)C(C(=O)Nc1ccc(C)cc1)C2 (centres undefined)	–	–	–	–	–	–
Oc1ccc(C[C@H]2CNC(=S)N2CC2CCCN2C[C@H](Cc2ccc(O)cc2)N2C[C@H](Cc3ccc(O)cc3)N(CC3CCCCC3)C2=S)cc1 (some centres undefined)	?	–	–	?	–	–
Cc1ccc(-n2c(SCC(N)=O)nc3c(c2=O)C2(CCCC2)Cc2ccccc2-3)cc1	–	–	–	–	–	-63
CCn1c2ccccc2c2cc(/C=C(/C#N)C(N)=S)ccc21	–	–	3.5µM	?	–	–
CCc1nc2c(OCCC3CCCCC3)cccn2c1N(C)C(=O)c1ccc(C)cc1	-56	–	?	?	·	-99
COC(=O)[C@@]12C[C@@H](CC(=O)NCc3cccc(C(F)(F)F)c3)C(=O)N(Cc3ccccc3)C1=CCC(C)(C)C2	–	–	·	·	·	-78
COc1cccc(-c2nnc3sc(C4CCCCC4)nn23)c1	–	–	–	–	–	-93
O=C(O)CCCCCN1C(=O)C(O)=C(C(=O)/C=C/c2ccccc2)C1c1ccccc1[N+](=O)[O-] (centres undefined)	–	–	–	–	–	–
Cc1ccc(/C=C2\SC(=S)N(CCCC(=O)Nc3cccnc3)C2=O)cc1	–	–	3.5µM	?	–	?
